About 83,000 compounds went through this panel and 20% of them were active in at least one assay; those are over-represented in the sample as a whole.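 96-well plates, one dose, 48 hours. Percent growth reported; active if below 10.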 A number with no mark means an inactive call. The source made the active and inactive calls.
Test system: HL-60(TB) leukemia
Experiment: NCI-60 one-dose screen, 48 h (100 = growth as untreated, 0 = no growth, -100 = all killed)
Conditions: 10 µM unless noted

Structure (SMILES)	growth
O=[N+]([O-])c1ccc(Sc2cccc[n+]2[O-])c2nonc12	-49.1% (active)
Cc1[nH]c(C(=O)Nc2ccccc2OC2CCNCC2)c(Cl)c1Cl	-57.1% (active)
COc1ncnc2[nH]cc(CN3CCN(c4ccc(F)cc4)CC3)c12	101%
NC(CCC(=O)NC(CS)C(=O)NCC(=O)O)C(=O)O (stereo unspecified)	73.1%
C=C(C)[C@@H]1CC[C@]2(C(=O)O)CC[C@]3(C)[C@H](CC[C@@H]4[C@@]5(C)C/C(=C/c6ccco6)C(=O)C(C)(C)[C@@H]5CC[C@]43C)[C@@H]12	-17.2% [100 µM] (active)
Oc1cc(O)c(Br)cc1Br	104%
COc1cc(Nc2ncc(F)c(Nc3ccc4c(n3)NC(=O)C(C)(C)O4)n2)cc(OC)c1OC	103%
CN(C)c1ncc(-c2ccc(C(F)(F)F)cc2)c(NC2CCCCCC2)n1	39.8%
CCC(CC(C)C)Nc1ccc(NC(CC)CC(C)C)cc1 (stereo unspecified)	35.3%
C[N+]1(CC2CO2)CCCCCC1 (stereo unspecified)	109%
CC(C)OC(=O)Nc1cc(F)ccc1F	94.7%
NC(=O)c1c(NC(=O)c2cccs2)sc2c1CCC(=O)C2	2.73% (active)
Cc1cccc(/C=C2\CN(C(=O)OC(C)(C)C)C/C(=C\c3cccc(C)c3)C2=O)c1	90.2%
CCN1CCN(c2nc(NNC(=O)c3cccc(OC)c3)nc(N3CCN(C(c4ccccc4)c4ccccc4)CC3)n2)CC1	28.4%
COc1cc(NC(C)CCCN2C(=O)c3ccccc3C2=O)c2nc(C)ccc2c1OC (stereo unspecified)	69.6%
C[C@H]1[C@H](C)CC[C@]2(C(=O)OCCCC[P+](c3ccccc3)(c3ccccc3)c3ccccc3)CC[C@]3(C)C(=CC[C@@H]4[C@@]5(C)CC[C@H](OC(=O)C(Cl)Cl)C(C)(C)[C@@H]5CC[C@]43C)[C@H]12	-54.3% (active)
CC/C(C)=C(\C)C(=O)O	100%
C=C(C)[C@@H]1CC[C@]2(C(=O)O)CC[C@]3(C)[C@H](CC[C@@H]4[C@@]5(C)C[C@@H](CC#Cc6ccc(Br)cc6)C(=O)C(C)(C)[C@@H]5CC[C@]43C)[C@@H]12	47.7%
Cc1nc2c(c(=O)[nH]1)C(c1ccccc1)c1ccc3ccccc3c1O2 (stereo unspecified)	-2.8% (active)
COc1cc(C2C(C#N)=C(N)Oc3cc4c(cc32)OCO4)cc2c1OCO2 (stereo unspecified)	-43% (active)
COc1ccc(-c2n/c(=C\c3c(O)[nH]c4ccccc34)cc3c2=Nc2ccccc2-3)cc1	-19.1% (active)

Structure (SMILES)	growth
COC(=O)[C@H]1Cc2c([nH]c3ccccc23)[C@@H](c2cccs2)N1	99.7%
CN(C)CSc1nc2ccccc2s1	101%
Cc1ccc(NC(=O)C2CCC(CN3CCN(C)CC3)CC2)cc1Nc1nccc(-c2cccnc2)n1 (stereo unspecified)	110%
CCCCCCCC/C=C\CCCCCCCCOc1cccc(CC(=O)NCC[N+]2(C)CCOCC2)c1	67.6%
OC[C@@H](O)C(O[C@@H]1O[C@H](CO)[C@H](O)[C@H](O)[C@H]1O)[C@H](O)[C@@H](O)CO (stereo partly specified)	94.9%
Cc1cc(-c2noc(C(F)(F)F)n2)ccc1N1CCN(c2cc(C(=O)N(C)C)no2)CC1	49.7%
N[C@@H](CO)C(=O)O	106%
COc1ccc(CCc2nc3cc(-c4c(C)noc4C)ccc3n2CCN2CCOCC2)cc1	5.97% (active)
COc1ccc(NC(=S)N/N=C/c2ccccc2SSCCC(=O)OC[C@H]2O[C@H](O)[C@H](O)[C@@H](O)[C@@H]2O)cc1	75.1%
NC(=O)c1ccc[n+](Cc2ccc(Cl)cc2Cl)c1	73.1%
COc1ccc(-c2nc(Nc3nc4ccccc4[nH]3)nc(N)c2C#N)cc1	97.8%
O=c1ccc2c(ccc3ncccc32)o1	88.8%
COc1cc(C2CC(=O)Nc3c2ccc2ccccc32)cc(Br)c1OC (stereo unspecified)	-15.2% (active)
CCC(C#N)(CC)c1ccccc1	102%
Cc1cc(C)c(O)c(C(=O)CC(Br)C(=O)O)c1 (stereo unspecified)	79.8%
C=CC(C)(O)CC/C=C(\CO)C(=O)OC1C(C)OC(O[C@](C)(C=C)CC/C=C(\CO)C(=O)O[C@H]2C[C@@]3(C(=O)OC4OC(CO)C(O)C(O)C4OC4OC(C)C(OC5OC(CO)C(O)C5O)C(OC5OC(CO)C(O)C(O)C5O)C4O)C(CC2(C)C)C2=CCC4[C@@]5(C)CC[C@H](OC6OC(COC7OC(C)C(O)C(O)C7OC7OCC(O)C(O)C7O)C(O)C(O)C6NC(C)=O)C(C)(C)C5CC[C@@]4(C)[C@]2(C)C[C@H]3O)C(O)C1O (stereo partly specified)	-52.5% (active)
CCN(CC)CCCC(C)Nc1c2c(nc3ccc(OC)cc13)CCCC2 (stereo unspecified)	80.3%
O=C1Nc2ccccc2/C1=C\c1c[nH]c2ccc(Br)cc12	73.1%
COc1cc2ncnc3c2cc1OCCCCCN(C)Cc1ccc(Br)cc1N3	33.7%
S=C(N/N=C/c1ccccn1)Nc1ccccn1	-13.7% (active)
COC1/C=C/OC2(C)Oc3c(C)c(O)c4c(O)c(c(C=NOC(c5ccccc5)c5ccccc5)c(O)c4c3C2=O)NC(=O)/C(C)=C/C=C/C(C)C(O)C(C)C(O)C(C)C(OC(C)=O)C1C (stereo unspecified)	-13.8% (active)

Structure (SMILES)	growth
O=C(O)CCN1C(=O)/C(=C/C(Cl)=C/c2ccccc2)SC1=S	5.78% (active)
Brc1cnc2[nH]cc(-c3nnc(-c4ccccc4)o3)c2c1	94.5%
C1=C2CCCC3=Cc4ccccc4OC23Oc2ccccc21	8.47% (active)
COc1ccc2c(c1)c(-c1nc(-c3c[nH]c4ncccc34)cs1)cn2C	63.5%
CCCCCN(CCCCC)CCCCCCCCN1CCCc2ccccc21	-14.2% (active)
COc1ccc(/C=C/C(=O)c2cc3c(N)c(C(=O)Nc4cccc5ccccc45)sc3nc2C)cc1	81.9%
O=C(O/C(=C/c1ccccc1)C(F)(F)F)c1ccccc1	32.3%
O=C1CSC(=S)N1CCc1ccc(O)cc1	92%
CC(C)(C)OC(=O)NCCc1ccc(N)cc1	89.4%
O=C(Nc1ccccc1)Nc1ncnc2c1ncn2-c1ccc(Cl)cc1	95.3%
O=C1OCC2=C1C(c1cccc(C(F)(F)F)c1)c1cc3c(cc1N2CCO)OCO3 (stereo unspecified)	-24.9% (active)
C#CCn1cc(C=C2C(=O)NC(=O)NC2=O)c2cc(Cl)ccc21	59.9%
COc1cc(/C=C/C(=O)c2ccc(NC(=O)CSc3nnc(-c4cc(OC)c(OC)c(OC)c4)n3-c3ccccc3)cc2)cc(OC)c1OC	6.87% (active)
Nc1nc(Nc2ccccc2SSc2ccccc2Nc2nc(N)nc(C(Cl)(Cl)Cl)n2)nc(C(Cl)(Cl)Cl)n1	11.5%
Cc1ccc(Cc2c(C=O)nc(N)[nH]c2=O)c2ccccc12	36.1%
C#CCOc1cccc(Nc2c(Cl)c(CCl)nc3ccc(Oc4ccccc4)cc23)c1	41.4%
C=C(NC(=O)C(=C)NC(=O)c1csc(C2=NC3c4csc(n4)C4NC(=O)c5csc(n5)C(C(C)(O)C(C)O)NC(=O)C5CSC(=N5)C(=CC)NC(=O)C(C(C)O)NC(=O)c5csc(n5)C3(CC2)NC(=O)C(C)NC(=O)C(=C)NC(=O)C(C)NC(=O)C(C(C)CC)NC2C=Cc3c(C(C)O)cc(nc3C2O)C(=O)OC4C)n1)C(N)=O (stereo unspecified)	3.83% (active)
Cn1cc(-c2noc(-c3cn(C)c4ncc(F)cc34)n2)c2cc(Br)ccc21	93.8%
c1ccc2cc(C[n+]3ccn(CCCCCCCCCCCCn4cc[n+](Cc5ccc6ccccc6c5)c4)c3)ccc2c1	-69.5% (active)
O=C/C=C/c1ccc([N+](=O)[O-])cc1	106%
O=C(O)c1cc2cc(OCc3ccccc3)ccc2[nH]1	112%

Structure (SMILES)	growth
Clc1ccc(CNc2ccc3nc(CCC4CCCCC4)[nH]c3c2)cc1	24.8%
CC(C)CNCC(O)COc1ccc(C(C)(C)c2ccc(OCC(O)CNCC(C)C)cc2)cc1 (stereo unspecified)	26%
COc1ccc(Nc2cc(C)nc(NCCCNc3ccnc4cc(Cl)ccc34)n2)cc1	-75.7% (active)
O=c1cc(-c2ccccc2)[nH]n1-c1nc2ccccc2[nH]1	11%
Nc1ccc(C2=CC(c3ccc(Cl)cc3)N3C=CSC3=N2)cc1 (stereo unspecified)	-19.3% (active)
Cc1cccc(N=Cc2ccccc2O)c1C	87.9%
CNC(=O)c1cc(Oc2ccc3c(c2)sc2nc(-c4ccc(Cl)cc4)cn23)ccn1	88.4%
CCOC(=O)c1ccc2c(c1)[n+](=O)c(C(=O)C1CCCS1)c(C(F)(F)F)n2[O-] (stereo unspecified)	-69% (active)
O=C(Nc1ncc([N+](=O)[O-])s1)c1cccc([N+](=O)[O-])c1	2.45% (active)
CN1CCN(C2=C(Cl)C(=O)c3ccccc3C2=O)CC1	24.8%
COc1ccc2c(c1)c(=O)oc1c(C)c(OCC(C)=O)ccc12	110%
COc1cc(NCCCN=C(N)NC(N)=NC(C)C)c2ncccc2c1	85.7%
C=C1CC2(OC1=O)C(=O)N(CCCCCCCCCCCCN1C(=O)C3(CC(=C)C(=O)O3)c3ccccc31)c1ccccc12 (stereo unspecified)	45.5%
COc1ccc(CN2CCC(N3CCCC3=O)c3cc(Cl)ccc32)cc1 (stereo unspecified)	80.2%
Cc1ccc(S(=O)(=O)NNC(=O)/C(=C\c2ccc(Cl)cc2)c2nc3ccccc3s2)cc1	89.7%
O=C1OC(Cc2ccccc2)C1c1ccccc1 (stereo unspecified)	84.7%
F	28.1% [6.87 mM]
OC1CSSC1Cn1cnc2c(Nc3ccc(F)c(Cl)c3)ncnc21 (stereo unspecified)	45.8%
